# Reference: the supplement of paper PMC11624193, “Coupling cellular drug-target engagement to downstream pharmacology with CeTEAM” (Nature Communications, 2024)
# Where a name gives a salt, the structure may show the parent alone.
# Biological target: PARP1 L713F-nLuc biosensor (HCT116) (UniProt P09874)
# Assay: PARP1 L713F-nLuc/akaLuc ratio relative to DMSO control (biosensor stabilization) (fold change); higher = more PARP1 biosensor stabilization (target engagement / stabilizer), active = hit call of the paper
# Details: stock concentration (mM; final µM = stock mM x 1): 10; 24 h;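 active = log2 fold change beyond 2 SD from the library mean after excluding viability outliers; inactive = within 2 SD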
# Chain of PARP1 L713F-nLuc biosensor (HCT116) (P09874 whole entry L713F, looked up): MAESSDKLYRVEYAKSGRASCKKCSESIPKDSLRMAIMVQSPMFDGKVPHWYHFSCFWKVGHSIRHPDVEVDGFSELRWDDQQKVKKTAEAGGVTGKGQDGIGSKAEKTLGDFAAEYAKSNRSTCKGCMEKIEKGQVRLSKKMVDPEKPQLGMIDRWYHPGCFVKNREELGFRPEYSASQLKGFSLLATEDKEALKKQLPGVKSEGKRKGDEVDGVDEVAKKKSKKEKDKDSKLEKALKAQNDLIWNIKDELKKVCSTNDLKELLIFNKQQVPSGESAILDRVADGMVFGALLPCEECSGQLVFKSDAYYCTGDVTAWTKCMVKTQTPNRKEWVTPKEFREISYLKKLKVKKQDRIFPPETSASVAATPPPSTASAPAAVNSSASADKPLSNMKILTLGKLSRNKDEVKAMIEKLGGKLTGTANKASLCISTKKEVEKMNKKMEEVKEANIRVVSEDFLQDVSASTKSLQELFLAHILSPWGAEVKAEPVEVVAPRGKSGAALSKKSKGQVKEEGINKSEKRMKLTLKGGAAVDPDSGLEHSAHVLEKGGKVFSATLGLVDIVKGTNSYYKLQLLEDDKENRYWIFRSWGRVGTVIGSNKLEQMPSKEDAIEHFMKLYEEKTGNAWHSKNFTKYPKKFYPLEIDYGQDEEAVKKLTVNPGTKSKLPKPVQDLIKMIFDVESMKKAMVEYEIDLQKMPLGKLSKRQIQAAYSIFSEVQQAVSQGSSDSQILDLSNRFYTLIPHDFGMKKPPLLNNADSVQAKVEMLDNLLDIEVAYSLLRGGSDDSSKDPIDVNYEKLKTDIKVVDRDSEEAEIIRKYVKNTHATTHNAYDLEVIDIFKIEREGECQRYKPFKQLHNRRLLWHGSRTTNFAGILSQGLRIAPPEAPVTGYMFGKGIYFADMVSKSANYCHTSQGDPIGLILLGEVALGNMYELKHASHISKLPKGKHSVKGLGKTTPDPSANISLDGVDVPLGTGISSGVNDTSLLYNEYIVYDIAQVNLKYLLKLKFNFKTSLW
row,Structure (SMILES),PARP1 L713F-nLuc/akaLuc ratio
1,CCN1CCN(Cc2ccc(Nc3ncc(F)c(-c4cc(F)c5nc(C)n(C(C)C)c5c4)n3)nc2)CC1 [Abemaciclib],0.621 (inactive)
2,CNCCN1CCC(OCc2ccccc2)CC1,0.908 (inactive)
3,O=C(NCCCNC(=O)Nc1cccc(C2=NCCN2)c1)Nc1cccc(C2=NCCN2)c1 [p32 Inhibitor M36],1.09 (inactive)
4,Cc1ccc(Oc2nc3cc(-c4ccc5c(ccn5C)c4)c(Cl)cc3[nH]2)cc1C(=O)O,0.541 (inactive)
5,COCCCc1sc(-c2ccccc2)nc1C(=O)Nc1ccccc1-c1nc2cc(CN3CCCC3)cnc2s1 [Sirtuin modulator 1],0.737 (inactive)
6,O=C(NO)c1ccc(CN2CCCc3cc(Cl)ccc32)cc1,1.01 (inactive)
7,N=C(N)c1ccc(-c2ccc(-c3ccc(C(=N)N)cc3)o2)cc1 [Furamidine (dihydrochloride)],0.717 (inactive)
8,"CC1(C)CCC(CN2CCN(c3ccc(C(=O)NS(=O)(=O)c4ccc(NCC5CCOCC5)c([N+](=O)[O-])c4)c(Oc4cnc5[nH]ccc5c4)c3)CC2)=C(c2ccc(Cl)cc2)C1 [Venetoclax (ABT-199, GDC-0199)]",0.901 (inactive)
9,Clc1ccc(C(c2ccccc2Cl)C(Cl)Cl)cc1 (centres undefined) [Mitotane],0.67 (inactive)
10,O=C(c1cc(Cc2n[nH]c(=O)c3ccccc23)ccc1F)N1CC(CNC2CC2)C1 [Venadaparib],5.9 (active)
11,CCc1cc2c(cc1N1CCC(N3CCOCC3)CC1)C(C)(C)c1[nH]c3cc(C#N)ccc3c1C2=O,2.06 (inactive)
12,O=C(O)c1ccccc1Nc1cccc(C(F)(F)F)c1 [Flufenamic acid],1.23 (inactive)
13,CS(=O)(=O)NCCC1CCN(c2ncnc3cc(C(N)=O)sc23)CC1,0.762 (inactive)
14,"Cc1cc(Nc2cc(N3CCN(C)CC3)nc(Sc3ccc(NC(=O)C4CC4)cc3)n2)n[nH]1 [Tozasertib (VX-680, MK-0457)]",0.821 (inactive)
15,Cc1nc(N)nc(N)c1-c1ccc(Cl)c(Cl)c1 [Metoprine],0.685 (inactive)
16,COc1cccc(OC)c1C(=O)OCc1cc(O)ccc1O[C@@H]1O[C@H](CO)[C@@H](O)[C@H](O)[C@H]1O [Curculigoside],0.993 (inactive)
17,CN1CCN(c2ccc3nc(-c4ccc5nc(-c6cccc(OCCCC(=O)NCCCN=[N+]=[N-])c6)[nH]c5c4)[nH]c3c2)CC1 [Targapremir-210],1.46 (inactive)
18,CC(=O)O[C@@H]1CC[C@@]2(C)[C@@H](CC[C@]3(C)[C@@H]2C(=O)C=C2[C@@H]4[C@@H](C)[C@H](C)CC[C@]4(C)CC[C@]23C)[C@@]1(C)C(=O)O,1.18 (inactive)
19,CC(C)Oc1ccc(-c2nn([C@@H](C)c3oc4ccc(F)cc4c(=O)c3-c3cccc(F)c3)c3ncnc(N)c23)cc1F [umbralisib (TGR-1202)],1.01 (inactive)
20,CN1CCN(c2ccc(-c3cccc(CN4CCOCC4)c3)cc2NC(=O)c2c[nH]c(=O)cc2C(F)(F)F)CC1,0.636 (inactive)
21,Nc1nc(=O)n([C@H]2C[C@H](O)[C@@H](CO)O2)cc1F [5-Fluoro-2'-deoxycytidine],0.559 (inactive)
22,COc1ccc2c(c1O)OC(C)(C)c1c-2ccc2c1C(=O)N(c1ccc(C(=O)c3ccccc3)cc1)C2=O [Ampkinone],1.18 (inactive)
23,CN1C[C@@H](Nc2cnn(C)c(=O)c2Br)C[C@@H](c2ccccc2)C1,0.711 (inactive)
24,CS(=O)(=O)c1ccc(Oc2cc(F)cc(C#N)c2)c2c1[C@H](O)C(F)(F)C2,1.42 (inactive)
25,CN(C)Cc1ccc(-c2nc3cccc4c3n2CCNC4=O)cc1,8.09 (active)
26,CO[C@H]1C[C@@H]2CC[C@@H](C)[C@@](O)(O2)C(=O)C(=O)N2CCCC[C@H]2C(=O)O[C@H]([C@H](C)C[C@@H]2CC[C@@H](OCCO)[C@H](OC)C2)CC(=O)[C@H](C)/C=C(\C)[C@@H](O)[C@@H](OC)C(=O)[C@H](C)C[C@H](C)/C=C/C=C/C=C/1C [Everolimus (RAD001)],0.669 (inactive)
27,O=C(Nc1ccnc(NC(=O)C2CC2)c1)c1c(Cl)cccc1Cl,1.13 (inactive)
28,Cn1cc(C(N)=O)ccc1=O [Nudifloramide],0.909 (inactive)
29,COc1ccc2cc3[n+](cc2c1OC)CCc1cc(O)c(O)cc1-3 [Demethyleneberberine],1.47 (inactive)
